From PubChem BioAssay come the findings set out here.

Each structure is given as a SMILES string.

Test [1] concerns Human papillomavirus type 1a protein E7 (residues 44-93). In words: small molecules binding HPV E7 44-93 – biochemical, small-molecule microarray, residues 44-93, 635 nm fluorescence, primary screen (AID 1108).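 Note: E7 fragment applied at 1 µg/mL in TBST for 1 h at 4 C; score combines spot fluorescence with its signal to noise ratio.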 The following applies: fluorescence 635 nm, higher = more signal.
Test [2] in a line: hepatitis C replication reporter changes, two-sided – Huh7 cells, luciferase reporter, HCV replication inhibitor project, primary screen (AID 1109).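 Note: huh7 hepatoma cells harbouring a luciferase neomycin HCV replicon reporter; luciferase luminescence as measure of HCV replicon replication; test concentration not given here.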 The following applies: Huh7 HCV replicon luciferase reporter, 48 h; higher = more signal. (In general: In a reporter assay the amount or activity of a reporter protein is the signal.)
Test [3] deals with Left-right determination factor 2 (Homo sapiens) (UniProt O00292). Nature of the test: small molecules binding LEFTY2 protein – biochemical, small-molecule microarray, 635 nm fluorescence scan, primary screen (AID 1110). The note with it: higher = more signal.
Test [4] concerns the target Calmodulin-1 (Homo sapiens) (UniProt P0DP23). Nature of the test: small molecules binding calmodulin-1 with EGTA – biochemical, small-molecule microarray, Cy5-labelled CALM1, profiling panel (AID 1111).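 Note: labelled calmodulin applied in Tris saline Tween buffer holding calcium plus EGTA and DTT.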 The following applies: Cy5-CALM1 binding fluorescence, higher = more signal.
For test [5] the target is unchanged. Nature of the test: small molecules binding Ca-loaded calmodulin-1 – biochemical, small-molecule microarray, Cy5-labelled CALM1, plus calcium, artefact control for SMM control-protein annotation, profiling panel (AID 1112).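 Note: score merges spot fluorescence with signal to noise from triplicate slides.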 The following applies: Cy5-CALM1 binding fluorescence, higher = more signal.
A short description of test [6]: probe aWnt5a binding to arrayed compounds – biochemical, biotinylated probe, 635/667 nm fluorescence, primary screen (AID 1113).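 Note: score merges 667 nm fluorescence intensity with signal-to-noise per printed feature.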 The following applies: small-molecule microarray, higher = more signal.
Test [7] in a line: probe aShh binding to arrayed compounds – biochemical, biotinylated probe, 635/667 nm fluorescence, primary screen (AID 1114).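 Note: probe is biotin-labelled aShh protein from a stem cell growth factor screen; measures binding of labelled protein to compounds printed on the slide; score merges feature fluorescence at 667 nm with signal-to-noise.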 The note with it: small-molecule microarray, higher = more signal.
Test [8] in a line: probe aNog binding to arrayed compounds – biochemical, biotinylated probe, 635/667 nm fluorescence, primary screen (AID 1115).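 Note: probe is biotinylated aNog protein used at 0.15 µg/mL for 1 h at 4 C; z-score combines 667 nm fluorescence of each spot with its signal to noise.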 The following applies: small-molecule microarray, higher = more signal.
For test [9], the target named is Torsin-1A-interacting protein 1 (Homo sapiens) (UniProt Q5JTV8). In words: compound microarray binding of lysate hLAP1 – cell lysate, small-molecule microarray, COS7 lysate, 635/667 nm fluorescence, primary screen (AID 1116). The following applies: 635 nm fluorescence, higher = more signal.
Test [10] has as its target Alpha-bungarotoxin (Bungarus multicinctus) (UniProt P60615). Nature of the test: compounds binding labelled alpha-BTX control protein – biochemical, small-molecule microarray, Alexa647 label, 635/667 nm fluorescence, artefact control for SMM control protein annotation, profiling panel (AID 1117). The following applies: alpha-BTX-A647 binding fluorescence, higher = more signal.

Chain of Torsin-1A-interacting protein 1 (Homo sapiens) (Q5JTV8 whole entry, looked up): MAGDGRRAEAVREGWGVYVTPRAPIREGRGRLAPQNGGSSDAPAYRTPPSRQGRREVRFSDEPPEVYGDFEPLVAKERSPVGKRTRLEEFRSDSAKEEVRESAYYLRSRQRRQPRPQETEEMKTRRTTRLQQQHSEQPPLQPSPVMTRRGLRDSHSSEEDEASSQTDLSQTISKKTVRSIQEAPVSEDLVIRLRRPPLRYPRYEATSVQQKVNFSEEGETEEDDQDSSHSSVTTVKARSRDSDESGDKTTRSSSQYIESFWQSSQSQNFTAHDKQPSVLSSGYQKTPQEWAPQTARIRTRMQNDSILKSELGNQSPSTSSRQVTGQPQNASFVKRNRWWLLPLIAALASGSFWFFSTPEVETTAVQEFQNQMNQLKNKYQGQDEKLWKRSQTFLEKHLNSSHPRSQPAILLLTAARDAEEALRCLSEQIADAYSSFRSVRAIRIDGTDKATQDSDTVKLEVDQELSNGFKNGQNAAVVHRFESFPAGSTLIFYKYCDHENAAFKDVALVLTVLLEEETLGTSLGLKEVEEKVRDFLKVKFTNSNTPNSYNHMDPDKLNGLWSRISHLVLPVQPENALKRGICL
Chain of Alpha-bungarotoxin (Bungarus multicinctus) (P60615 whole entry, looked up): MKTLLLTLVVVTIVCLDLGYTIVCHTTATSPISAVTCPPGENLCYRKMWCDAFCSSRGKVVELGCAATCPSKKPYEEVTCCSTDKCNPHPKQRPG
Chain of Left-right determination factor 2 (Homo sapiens) (O00292 whole entry, looked up): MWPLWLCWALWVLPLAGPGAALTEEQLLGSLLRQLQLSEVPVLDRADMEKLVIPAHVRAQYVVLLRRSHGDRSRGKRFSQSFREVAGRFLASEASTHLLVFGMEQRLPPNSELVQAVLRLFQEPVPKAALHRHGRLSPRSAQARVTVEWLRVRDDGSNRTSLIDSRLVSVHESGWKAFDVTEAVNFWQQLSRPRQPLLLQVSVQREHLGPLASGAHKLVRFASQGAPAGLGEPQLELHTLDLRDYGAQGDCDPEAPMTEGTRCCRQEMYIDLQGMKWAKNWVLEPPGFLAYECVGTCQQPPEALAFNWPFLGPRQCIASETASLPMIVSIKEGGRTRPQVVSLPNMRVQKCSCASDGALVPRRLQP

For the compound `CN(C)CCCCCCNC(=O)[C@@H]1C[C@@H]2C(=O)N3CCC[C@H]3C(=O)N2[C@@H]1c1cccc(OCCO)c1`, the composite z-score in test [1] was 0.35; in [3], 0.944; in test [4], -0.215; in [5] it was -1.74; in test [6], 0.0566; in [7], 0.176. Further, the composite z-score in [8] was 0.822; in test [9] it was 2.07; in test [10] it was 1.79. The same compound gave a z-score in test [2] of 0.857.
Regarding `N#Cc1ccc(NN2C(C(O)c3ccc(Br)cc3)C=CC3C(=O)N(c4ccccc4)C(=O)C32)cc1` (stereo not given), the composite z-score in [1] is -1.46; in test [3], 0.503; in test [4], 1.53; in test [5], 0.141; in test [6] it was 0.234; in test [7], 0.162. The composite z-score amounted to 2.03 in [8], 1.14 in test [9] and 2.36 in test [10]. In addition, the z-score in [2] is -0.431.
On to `C=C(COC)/C(=C/C[C@H](OC(=O)c1ccncc1)c1ccc(CO)o1)c1cnc2ccccc2c1`, for which the composite z-score in test [1] is 1.38; in test [3] it was 0.321; in [4] it was -0.0747; in test [5], -0.91; in test [6], -0.0758; in test [7], 0.337. The figures for the composite z-score in [8], in [9] and in test [10] were -0.12, 0.865 and 1.91, respectively. In test [2], the z-score was -0.403.
Consider `COCCOC(=O)N1C(=O)[C@@]2(c3ccccc31)[C@H](c1ccc(O)cc1)N1[C@H](c3ccccc3)[C@H](c3ccccc3)OC(=O)[C@H]1[C@@H]2C(=O)N1CCN(c2ncccn2)CC1`, for which the composite z-score is 1.29 in test [1]; 0.332 in test [3]; 0.667 in test [4]; 0.618 in test [5]; -0.0084 in test [6]; 0.0469 in test [7]. In addition, the composite z-score came to 0.927 in [8], 0.675 in test [9] and 0.692 in test [10]. This compound registered a z-score in [2] of -1.51.
In the case of `CCCC=C(CCC)[C@@H](NP(=O)(c1ccccc1)c1ccccc1)c1ccc(-c2ccccc2)cc1`, the composite z-score in test [1] stood at 1.23; in [3], 0.53; in test [4], 0.877; in test [5], 0.796; in [6], 0.328; in test [7], 0.972. The figures for the composite z-score in [8], in [9] and in test [10] were 1.35, 0.946 and 1.3, respectively. For the same compound, the z-score in test [2] was -2.72.
With `[N-]=[N+]=Nc1ccccc1C[C@]1(C(=O)O)COC(c2ccc(OCCCO)cc2)=N1`, the composite z-score in test [1] is 0.118; in test [3], -0.856; in test [4] it was 0.166; in [5], 0.897; in [6], 0.0718; in [7] it was 0.232. Also, the composite z-score in test [8] was 0.253; in test [9] it was -0.811; in test [10], -0.215. This compound had a z-score in test [2] of 0.928.
On to `COC(=O)[C@@]1(Cc2ccccc2)[C@H]2c3cc(C(=O)N(C)C)n(Cc4ccc(C)o4)c3C[C@H]2CN1C(=O)c1ccccc1`, for which the composite z-score in [1] amounted to 0.946; in test [3] it was 0.0319; in test [4] it was 1.69; in test [5] it was 1.26; in [6], 0.69; in test [7], 1.95. Further, the composite z-score was found to be 0.728 in test [8], 1.29 in test [9] and 0.76 in test [10]. The same compound displayed a z-score in test [2] of -2.49.
Take `CC(C)=C1C(=O)C(c2ccccc2)=C2CN3C(=O)N(CCc4ccccc4)C(=O)[C@]3(Cc3ccc(C(F)(F)F)cc3)[C@H]21`: the composite z-score in test [1] is -0.396; in [3], -0.906; in test [4], 1.66; in test [5], 0.953; in test [6], 0.0044; in test [7], 0.275. The results for the composite z-score in [8], in [9] and in [10] were -0.781, 0.759 and 0.716, respectively. The compound further came in with a z-score in test [2] of -0.508.
`C=CCC(OC(C)=O)[C@@H]1[C@@H](N(Cc2cccc3ccccc23)C(=O)Cc2ccc(F)cc2)c2cc(OCCCO)ccc2N1C(=O)c1ccc2ccccc2c1` (stereo not given in full): the composite z-score is 0.408 in [1]; 0.171 in test [3]; -0.0876 in test [4]; 0.441 in test [5]; -0.124 in test [6]; -0.0626 in test [7]. Besides, the composite z-score in test [8] was -0.17; in [9] it was -0.0393; in test [10], 0.0927. This compound yielded a z-score in [2] of -0.204.
On to `COc1ccc([Si](C)(C)[C@@H]2[C@@H](CC(=O)N3CCC[C@H]3CO)O[C@]3(C(=O)N(Cc4cccc(N5C(=O)COc6ccccc65)c4)c4ccccc43)[C@H]2C)cc1`, for which the composite z-score was 1.35 in [1]; 0.486 in test [3]; 1.49 in test [4]; 0.343 in test [5]; 0.0215 in [6]; 0.131 in test [7]. The composite z-score in test [8] was -0.368; in test [9], 1.41; in [10], 0.678. This compound displayed a z-score in test [2] of -4.2.
As for `COC(=O)C1(CC(C)C)C=C2C(=C(c3ccccc3)C(=O)C2C)CN1` (stereo not given), the composite z-score in [1] was -0.518; in test [3], -0.844; in [4], -0.0555; in test [5], 0.358; in test [6], 0.554; in test [7] it was 0.538. Besides, the composite z-score in test [8] was 0.689; in [9], 1.09; in test [10], -0.194. The compound further had a z-score in test [2] of -1.33.
